Screens: PubChem, National Center for Advancing Translational Sciences (NCATS)
TDP1 block: qHTS Assay for Inhibitors of Tyrosyl-DNA Phosphodiesterase (TDP1) | Tyrosyl-DNA phosphodiesterase 1 (Homo sapiens), Q9NUW8 | recombinant TDP1, AlphaScreen DNA substrate cleavage | Potency, µM (highest dose often 130 µM), most hits filed as inhibitors | hit rate 0.28% among 350,000; further: nearly all actives have a fitted effect of over 40% in size
Target sequence (Q9NUW8 whole entry, looked up): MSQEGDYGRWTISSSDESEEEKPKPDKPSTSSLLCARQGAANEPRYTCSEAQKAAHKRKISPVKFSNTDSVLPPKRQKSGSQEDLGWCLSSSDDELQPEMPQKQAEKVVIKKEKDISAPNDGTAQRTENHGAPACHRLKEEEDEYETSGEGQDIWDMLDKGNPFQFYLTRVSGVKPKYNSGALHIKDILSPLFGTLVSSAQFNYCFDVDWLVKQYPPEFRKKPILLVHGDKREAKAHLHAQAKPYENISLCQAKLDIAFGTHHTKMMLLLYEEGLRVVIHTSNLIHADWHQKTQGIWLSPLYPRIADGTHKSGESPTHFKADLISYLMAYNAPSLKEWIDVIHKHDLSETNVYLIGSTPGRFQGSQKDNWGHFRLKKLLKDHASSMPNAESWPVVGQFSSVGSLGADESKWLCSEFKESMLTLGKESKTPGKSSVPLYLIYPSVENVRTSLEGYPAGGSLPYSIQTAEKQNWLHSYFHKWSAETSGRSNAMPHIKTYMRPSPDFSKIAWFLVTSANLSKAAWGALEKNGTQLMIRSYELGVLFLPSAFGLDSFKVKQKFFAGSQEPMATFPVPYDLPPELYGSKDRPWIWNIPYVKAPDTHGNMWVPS
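AlphaScreen read-out: signal falls as enzyme removes the 3' tyrosine-FITC from a 5'-biotinylated DNA oligo (15 nM, 5 min, RT). Enzyme was E. coli-made recombinant Tdp1 at 1 nM, exposed to compound for 15 min beforehand; beads 10 ug/ml, 10 min.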
TDP1 cell CPT: qHTS for Inhibitors of human tyrosyl-DNA phosphodiesterase 1 (TDP1): qHTS in cells in presence of CPT; Potency, µM (highest dose often 46.2 µM), usual class: inhibitors; chicken DT40 Tdp1-/-;hTDP1 cells + 20 nM CPT, ATP luminescence, 48 h; hit rate 12% among 420,000; AID 686979, 2013; further: nearly all actives have a fitted effect of over 55% in size
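Chicken DT40 Tdp1-/- cells stably complemented with human TDP1 were seeded at 400 cells/well in medium containing 20 nM camptothecin, exposed to pin-transferred compounds, and grown at 37 °C for at least 48 hr. Viability was read as ATP luminescence.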
uPA generation: qHTS for Inhibitors of Cell Surface uPA Generation | Potency, µM (titrated, usually from 38.3 µM), actives largely listed as inhibitors | hit rate 0.31% among 330,000 | AID 540303, 2011 | cell surface uPA generation assay, qHTS; active means well fitted inhibition curve with a large enough effect; inconclusive means small, poorly fitted or top-dose-only effect; inactive means no such curve, though single readings can be large or run the other way; tested in mouse RAW 264.7 cells; further: nearly all actives have a fitted effect of over 55% in size
miR-21 act: qHTS Assay for Modulators of miRNAs and/orActivators of miR-21 | 340,000 tested, under 10 active | HeLa miR-21 FLuc reporter, luciferase, 48 h | AID 2288, 2010 | Potency, µM (highest dose often 38.3 µM), usual class: activators;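 further: miR-21 action dims this reporter so a rising signal means less miR-21 action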
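HeLa cells stably expressing CMV-driven firefly luciferase with a downstream miR-21 binding sequence, endogenously expressing miR-21, were treated with titrations (up to about 40uM final) for 48 hours at 37 degree Celsius. Luciferase luminescence was read after lysis.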
TDP1 cell noCPT: qHTS for Inhibitors of human tyrosyl-DNA phosphodiesterase 1 (TDP1): qHTS in cells in absence of CPT. DT40 Tdp1-/- hTDP1 cells, no CPT, ATP luminescence, 48 h. Potency, µM (titrated, usually from 46.2 µM), usual class: inhibitors. hit rate 15% among 420,000. AID 686978, 2013; further: nearly all actives have a fitted effect of over 55% in size
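Chicken DT40 Tdp1-/- cells complemented with human TDP1, screened without camptothecin (DMSO vehicle only), 400 cells/well. Compounds pin-transferred, cells incubated at 37 °C for at least 48 hr. Growth read as ATP-dependent luminescence (CellTiter-Glo, 30 min at RT).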
A number is an active result; 0 = inactive; ? = inconclusive; - = no result given; [ ] = remark or other dose. In the library only some 16% were active in any assay of this set; here they are far more common. Unless noted, the call rests on the fitted dose curve; in most records, active means well fitted curve in the direction sought with a large enough effect; inconclusive means small, poorly fitted or top-dose-only effect, or another doubt; inactive means no such curve, though single readings can be large; an effect the other way counts as inactive or inconclusive.

SMILES	TDP1 block	TDP1 cell CPT	uPA generation	miR-21 act	TDP1 cell noCPT
COc1cccc(C(=O)Nc2ccc(F)cc2F)c1	0	0	0	0	0
CC1CCN(Cc2c(C(=O)N/N=C/c3cc(Br)ccc3O)nnn2-c2nonc2N)CC1	0	5.8µM	0	?	5.8µM
NC(N)=NC(=O)c1nc(Cl)c(N2CCCCCC2)nc1N	0	7.1µM	0	-	7.1µM
CC(=O)Nc1ccc(Nc2ncnc3c2c(-c2ccccc2)cn3-c2ccc(C)c(Cl)c2)cc1	0	9.2µM	-	0	8.2µM
Cc1ccc(-c2cc(C(F)F)n3ncc(C(=O)N4CCCc5ccccc54)c3n2)cc1	0	?	0	0	0
Cc1csc2nc(O)c(C(=O)NCCC3=CCCCC3)c(=O)n12	0	15µM	0	-	7.3µM
COC(=O)c1cc2sccc2n1Cc1ccc(F)cc1	0	0	-	0	0
N#Cc1ccc(NS(=O)(=O)c2ccc(-c3cnc(C4CC4)o3)cc2)cc1	0	18.4µM	-	0	?
OC(c1ccc(F)c(F)c1)c1nc(-c2ccncc2)cs1 (stereo not drawn)	-	8.2µM	-	-	8.2µM
COc1ccc(NC(=S)NC2CCCCCC2)c(OC)c1	0	?	0	0	23.1µM
O=C(c1ccc(C(F)(F)F)cc1)N1CCC(=O)N(C(COCc2ccccc2)Cc2ccccc2)CC1 (stereo not drawn)	0	21µM	0	0	21µM
COc1ccc(C)cc1NC(=O)C(=O)NNC(=O)COc1ccc(Cl)cc1	0	?	0	0	23µM
CCOC(=S)SCC(=O)N1CCc2cc(OC)ccc2C1C1C(=O)CCCC1=O (stereo not drawn)	-	?	?	?	18µM
COc1ccc(OC)c2c1C(=O)c1ccccc1C2=O	-	0	0	0	0
Cc1ccc(NC(=O)c2cccc(OCc3c(C)noc3C)c2)c(C)c1	0	0	0	0	0
C=CCn1c(SCC(=O)Nc2cccc(S(N)(=O)=O)c2)nc2sc(C)c(C)c2c1=O	0	?	0	-	?
CCOC(=O)c1ccc(N2C(=O)c3[nH]nc(-c4ccc(C)cc4)c3C2c2ccc(O)c(OCC)c2)cc1 (stereo not drawn)	0	18µM	-	0	23µM
COC(=O)c1cc(CNC(=O)c2cccc3ccccc23)cc(NC(=O)c2ccccc2OC)c1	-	0[9.04 µM]	-	-	?
CCOc1ccc(-c2ccc(NS(=O)(=O)c3cc(C)c(C)cc3C)cc2)nn1	0	23µM	-	0	18µM
O=C(c1ccccc1)N1CCC(CC2CC(c3cccc(Br)c3)=NO2)(C(=O)NCC2CCCCC2)CC1 (stereo not drawn)	-	?	?	0	?
COc1ccc(Cc2nnc(SCC(=O)c3ccccc3)o2)cc1	0	?	0	0	?
COc1ccc(-n2c(COc3ccccc3)n[nH]c2=S)cc1	-	0	0	0	0
O=C(c1ccccc1)C1CN(c2ccccc2)CC1c1ccc(Cl)cc1 (stereo not drawn)	0	?	0	0	16.4µM
Nc1nc(N)c(S(=O)(=O)c2ccccc2)c(Nc2ccc(Br)cc2)n1	0	-	-	0	-
O=C(Nc1nnc(C2=COCCO2)o1)c1ccc(Cl)cc1	0	16µM	0	0	?
SMILES	TDP1 block	TDP1 cell CPT	uPA generation	miR-21 act	TDP1 cell noCPT
O=C(CSc1n[nH]c(-c2ccccc2)n1)c1ccccc1	0	?	0	0	?
CC(C)c1cnc2c(c1SCC(=O)NC(C)(C)C)c(=O)n(C)c(=O)n2C	0	0	-	0	0
O=C(C1CC(=O)N(c2ccc3c(c2)OCCO3)C1)N1CCN(Cc2ccccc2)CC1 (stereo not drawn)	0	0	0	-	?
COc1cccc(-c2cc(C(F)(F)F)nc(-n3cc(C)cn3)n2)c1	0	15µM	0	0	16µM
CC12CCC(C(=O)Nc3ccc(Cl)cc3)([C@H](Br)C1=O)C2(C)C (stereo partly drawn)	-	0	0	0	?
CCOc1ccc(Sc2cc(C(=O)NCCCOC)c3ccccc3n2)cc1	0	21µM	-	0	16µM
CC[C@H]1OC(=O)[C@H](C)[C@@H](O[C@H]2C[C@@](C)(OC)[C@@H](O)[C@H](C)O2)C(C)[C@@H](O[C@@H]2O[C@H](C)C[C@H](N(C)C)[C@@H]2O)[C@](C)(OC)C[C@@H](C)C(=O)[C@H](C)[C@@H](O)[C@]1(C)O (stereo partly drawn)	0	-	-	-	-
COc1ccc(C2c3c(-c4ccccc4)n[nH]c3C(=O)N2c2ccc(C(=O)O)cc2)c(OC)c1 (stereo not drawn)	0	0	-	0	0
Cc1ccc(C)c(N2C(=O)N(Cc3ccccc3C)c3ccccc3S2(=O)=O)c1	0	18µM	-	0	29µM
